Screening results deposited in PubChem by several laboratories.
An excerpt weighted towards active compounds, which were near 3.2% of everything screened.
APOBEC3A inh = inhibitors of human APOBEC3A DNA deaminase. P31941. recombinant A3A, FAM/TAMRA ssDNA deamination fluorescence. inhibition, % at 20 µM. 0.41% of 330,000 active. AID 493011;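 active means at least 40% inhibition at 20 µM here, with at most 30% in a related deaminase screen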;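 further: plate controls were A3A with DMSO for no effect and wells lacking A3A enzyme for full effect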
Target sequence (P31941 whole entry, looked up): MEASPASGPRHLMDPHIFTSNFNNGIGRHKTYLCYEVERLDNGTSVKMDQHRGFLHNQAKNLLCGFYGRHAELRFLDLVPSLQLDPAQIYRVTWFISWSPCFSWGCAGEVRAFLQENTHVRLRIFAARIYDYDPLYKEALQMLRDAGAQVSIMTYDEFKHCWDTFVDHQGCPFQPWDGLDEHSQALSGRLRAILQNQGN
A3G deaminase = APOBEC3G (human) deaminase inhibition; recombinant A3G, ssDNA deamination FAM/TAMRA fluorescence; inhibition, % at 20 µM; 0.28% of 330,000 active; Q9HC16; AID 493012;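 active means inhibition of at least 40% at 20 µM, with no more than 30% in the related APOBEC3A deaminase screen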;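 further: plate controls were DMSO wells with A3G for no effect and wells lacking A3G enzyme for full effect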
AHR act = human AHR activation. P35869. AHR-responsive luciferase reporter cells, luminescence. activation, % at 5 µM. 2.5% of 320,000 active; in the data active means activation above about 47%;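 further: 0% = vehicle wells and 100% = reference agonist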
NTR1 agonist = NTR1 (human) agonism. NTR1-U2OS beta-arrestin-GFP spot imaging, agonist mode. activation, % at 20 µM. 0.17% of 330,000 active. AID 493036;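 active means activation at or above 40% of the spot to cytoplasm intensity ratio, with at least 20 cells analyzed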;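 further: 0% = DMSO without peptide and 100% = 100 nM NTR1 peptide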
AHR act cf = human AHR activation, confirmation; shares compounds with AHR act; human cells, AHR-responsive luciferase reporter, luminescence; activation, % at 9 µM; 87% of 2,300 active; AID 2845; in the data active means activation above about 49%;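 further: HepG2 hepatoma cells carrying a DRE-driven firefly luciferase reporter; 0% = vehicle wells and 100% = reference agonist wells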
PXR counter = counter-screen for AHR activators: human PXR activators; 88% of 2,300 active; shares compounds with AHR act; activation, % at 11.6 µM; cell-based PXR reporter, luciferase luminescence; in the data active means activation above about 11%;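 further: human hepatoma DPX-2 cells expressing full-length human PXR; 0% = DMSO and 100% = reference agonist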
* = called active by the depositor.

Screening Cc1cccc(C(=O)N[C@H](C(=O)Nc2ncc(C)s2)C(C)C)c1 returned APOBEC3A inh -4, A3G deaminase -8, AHR act 104*, NTR1 agonist 3, AHR act cf 19 and PXR counter 364*.
Screening CCn1nc(NC(=O)c2ccncc2)c2cc3cccc(C)c3nc21 returned APOBEC3A inh -1, A3G deaminase -3, AHR act 32 and NTR1 agonist 3.
CCOc1ccccc1/C=C(\C#N)C1=CCCC1 was read as APOBEC3A inh 1, A3G deaminase -1, AHR act 4 and NTR1 agonist -1.
For S=C1NC(c2cccs2)=CC(c2ccc(Br)cc2)N1 (configuration not stated) the results were APOBEC3A inh -6, A3G deaminase -11, AHR act 117*, NTR1 agonist 3, AHR act cf 111* and PXR counter 60*.
For COCCn1c(SCC(=O)N2CCCC2)nc2c([nH]c3ccccc32)c1=O the results were APOBEC3A inh 1, A3G deaminase -10, AHR act 23 and NTR1 agonist 1.
`CNC(=S)N/N=C/c1cn(CCOc2ccccc2OC)c2ccccc12` gave APOBEC3A inh -1, A3G deaminase -10, AHR act 80*, NTR1 agonist 3, AHR act cf 62* and PXR counter 110*.
O=C(CSc1ccccn1)Nc1ccccc1F was read as APOBEC3A inh -5, A3G deaminase -7, AHR act -4 and NTR1 agonist 2.
For CN(C)c1ccc(-c2nnc(-c3cccs3)o2)cc1 the results were APOBEC3A inh -4, A3G deaminase -11, AHR act -1 and NTR1 agonist 2.
CC(C)(C)[C@@H]1C=C(C(N)=O)O[C@H](OCCCCO)C1 was read as APOBEC3A inh 1, A3G deaminase 2, AHR act 2 and NTR1 agonist 0.
For O=S(=O)(Nc1cccc(-c2nc3cccnc3s2)c1)c1ccc2c(c1)CCCC2 the results were APOBEC3A inh 2, A3G deaminase -1, AHR act 16 and NTR1 agonist 6.
Screening Cc1ccc(N2CC(C(=O)Nc3ccc(S(=O)(=O)N4CCOCC4)cc3)CC2=O)cc1Cl (configuration not stated) returned APOBEC3A inh 0, A3G deaminase -2, AHR act 3 and NTR1 agonist 1.
Cn1nc(C(=O)Nc2ccccc2N2CCCC2)c2ccccc2c1=O was read as APOBEC3A inh 5, A3G deaminase 1, AHR act 114*, NTR1 agonist 4, AHR act cf 82* and PXR counter 74*.
For Cc1ccc(Nc2nc(NCCO)nc3c2cnn3C)cc1Cl the results were APOBEC3A inh 4, A3G deaminase 8, AHR act 81*, NTR1 agonist 4, AHR act cf 120* and PXR counter 16*.
`COc1cc2[nH]c(-c3ccc(C)cc3)cc(=O)c2cc1OC` gave APOBEC3A inh -2, A3G deaminase -4, AHR act 134*, NTR1 agonist 0, AHR act cf 78* and PXR counter 13*.
`COc1ccc(C)cc1NC(=O)C(OC(=O)CNC(=O)c1ccc(Oc2ccccc2)cc1)c1ccccc1` (configuration not stated) gave APOBEC3A inh -2, A3G deaminase 6, AHR act 95*, NTR1 agonist 1, AHR act cf 71* and PXR counter 20*.
For CCOC(=O)c1cc(=O)c2ccc(OCC(=O)Nc3ccc(F)cc3)cc2o1 the results were APOBEC3A inh -2, A3G deaminase -9, AHR act 0 and NTR1 agonist -1.
Screening O=S(=O)(Cc1ccccc1)N1CCCc2ccccc21 returned APOBEC3A inh 2, A3G deaminase 2, AHR act 125*, NTR1 agonist 0, AHR act cf 114* and PXR counter 80*.
Cn1/c(=N\NC(=O)c2ccccc2Cl)sc2ccccc21 was read as APOBEC3A inh -2, A3G deaminase -9, AHR act 136*, NTR1 agonist -1, AHR act cf 126* and PXR counter 53*.
For CNc1cncc(C(=O)O)c1 the results were APOBEC3A inh 0, A3G deaminase -2, AHR act 1 and NTR1 agonist 0.
Clc1ccccc1-c1nc(-c2ccc(Br)o2)no1 was read as APOBEC3A inh 1, A3G deaminase -5, AHR act 100*, NTR1 agonist 1, AHR act cf 108* and PXR counter 43*.
For COC(=O)c1ccccc1NCc1cc(=O)oc2cc(O)c(O)cc12 the results were APOBEC3A inh -3, A3G deaminase -7, AHR act 0 and NTR1 agonist 4.
COC(=O)c1oc2ccc(Br)cc2c1NC(=O)CN1CCN(C)CC1 was read as APOBEC3A inh -17, A3G deaminase -4, AHR act 3 and NTR1 agonist -1.
For COc1ccc(C(=O)N/N=C/c2ccc3cccc(OCc4ccccc4)c3n2)cc1 the results were APOBEC3A inh 3, A3G deaminase 0, AHR act 81*, NTR1 agonist 13, AHR act cf 81* and PXR counter 22*.
Screening Clc1ccccc1-c1nc(-c2cccnc2)no1 returned APOBEC3A inh 0, A3G deaminase -3, AHR act 105*, NTR1 agonist 0, AHR act cf 123* and PXR counter 14*.
CCCCNC(=S)Nc1cccc2cnccc12 was read as APOBEC3A inh -2, A3G deaminase -14, AHR act 89*, NTR1 agonist 1, AHR act cf 61* and PXR counter 13*.
For COc1cc(/C=N/Nc2ccccc2[N+](=O)[O-])ccc1OC(=O)c1ccccc1F the results were APOBEC3A inh 2, A3G deaminase 0, AHR act 11 and NTR1 agonist -1.
Cn1nc(C(=O)NC2CCCc3ccccc32)ccc1=O (configuration not stated) was read as APOBEC3A inh -5, A3G deaminase -4, AHR act 4 and NTR1 agonist 0.
For COc1ccc(Nc2nccc(-c3ccc(C#N)cc3)n2)cc1 the results were APOBEC3A inh 1, A3G deaminase -5, AHR act 80*, NTR1 agonist 0, AHR act cf 54* and PXR counter 16*.
`O=C(c1ccccc1F)n1c2c(c3ccccc31)CCCC2` gave APOBEC3A inh 2, A3G deaminase -4, AHR act 2 and NTR1 agonist 4.
N#C/C(=C(\O)c1cc(Cl)sc1Cl)c1nc2ccccc2[nH]1 was read as APOBEC3A inh -7, A3G deaminase -8, AHR act 89*, NTR1 agonist 6, AHR act cf 161* and PXR counter 13*.
C(=N\Nc1nc2ccccc2s1)/c1ccccn1 was read as APOBEC3A inh -2, A3G deaminase -10, AHR act 27 and NTR1 agonist 2.
`Cc1cccc(-n2c(Cc3cc(=O)[nH]c(=O)[nH]3)nnc2SCC(=O)N2CCc3ccccc32)c1` gave APOBEC3A inh 2, A3G deaminase -4, AHR act 12 and NTR1 agonist 2.
